In the supplement of paper PMC6411743:
± gives the standard deviation of the averaged measurements. Targets with the largest changes are over-represented here; the source holds about 5,400 in all.

Compound: Nc1nc2c(ncn2[C@@H]2O[C@H](COP(=O)(O)OP(=O)(O)OP(=O)(O)O)[C@@H](O)[C@H]2O)c(=O)[nH]1 [guanosine triphosphate]
Assay: NP40-soluble protein abundance relative to vehicle (solubility fold change) (ratio); higher = more soluble protein in presence of GTP
Outline: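 In three independent experiments, Jurkat crude lysate made by Dounce homogenisation was treated for 10 min at room temperature and then 3 min at 37 °C with eight concentrations ranging from 0.1 to 10 mM. It was then solubilised with 0.8% NP40 plus benzonase for 60 min at 4 °C and ultracentrifuged. The supernatant was TMT-labelled for LC-MS/MS, and each value is the fold change against the detergent-processed vehicle for the same replicate, using vsn-normalised intensities.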

H0YL22|Q9Y375 (UniProt Q9Y375)
UniProt Q9Y375, sequence (Q9Y375 whole entry, one chain of several): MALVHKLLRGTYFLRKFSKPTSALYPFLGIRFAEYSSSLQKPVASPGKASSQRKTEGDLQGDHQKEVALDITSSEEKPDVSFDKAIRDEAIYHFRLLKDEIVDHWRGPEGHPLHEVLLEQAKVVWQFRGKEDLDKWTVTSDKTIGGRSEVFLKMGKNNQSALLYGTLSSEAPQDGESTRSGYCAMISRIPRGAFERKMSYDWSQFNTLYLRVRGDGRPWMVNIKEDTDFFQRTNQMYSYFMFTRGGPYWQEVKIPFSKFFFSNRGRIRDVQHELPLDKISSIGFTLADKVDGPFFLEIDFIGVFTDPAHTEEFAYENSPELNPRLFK
NP40-soluble protein abundance (concentration: 0.1mM): 0.979 ± 0.059 | NP40-soluble protein abundance (concentration: 0.5mM): 1.05 ± 0.082 | NP40-soluble protein abundance (concentration: 1mM): 0.936 ± 0.088 | NP40-soluble protein abundance (concentration: 2mM): 0.969 ± 0.071 | NP40-soluble protein abundance (concentration: 4mM): 0.922 ± 0.036 | NP40-soluble protein abundance (concentration: 6mM): 0.924 ± 0.065 | NP40-soluble protein abundance (concentration: 8mM): 0.921 ± 0.071 | NP40-soluble protein abundance (concentration: 10mM): 0.943 ± 0.059

E9PSH8|P07766 (UniProt P07766)
UniProt P07766, sequence (P07766 whole entry, one chain of several): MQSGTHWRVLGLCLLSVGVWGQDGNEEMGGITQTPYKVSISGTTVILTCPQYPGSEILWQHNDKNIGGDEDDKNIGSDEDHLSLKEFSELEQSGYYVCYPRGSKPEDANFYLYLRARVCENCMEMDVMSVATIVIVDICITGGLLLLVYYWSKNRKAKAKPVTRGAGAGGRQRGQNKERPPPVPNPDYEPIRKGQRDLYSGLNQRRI
NP40-soluble protein abundance (concentration: 0.1mM): 0.955 ± 0.049 | NP40-soluble protein abundance (concentration: 0.5mM): 0.991 ± 0.076 | NP40-soluble protein abundance (concentration: 1mM): 0.986 ± 0.071 | NP40-soluble protein abundance (concentration: 2mM): 0.958 ± 0.085 | NP40-soluble protein abundance (concentration: 4mM): 0.962 ± 0.082 | NP40-soluble protein abundance (concentration: 6mM): 0.96 ± 0.082 | NP40-soluble protein abundance (concentration: 8mM): 0.978 ± 0.068 | NP40-soluble protein abundance (concentration: 10mM): 0.983 ± 0.11

A0A087WZV8|A0A0G2JN66 (UniProt P01850)
UniProt P01850, sequence (P01850 whole entry): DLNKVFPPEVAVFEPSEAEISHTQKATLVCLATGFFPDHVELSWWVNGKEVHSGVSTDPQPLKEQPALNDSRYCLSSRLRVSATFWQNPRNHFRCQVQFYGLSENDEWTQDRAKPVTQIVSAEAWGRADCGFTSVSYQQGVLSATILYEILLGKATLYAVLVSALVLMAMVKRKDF
NP40-soluble protein abundance (concentration: 0.1mM): 1.02 ± 0.032 | NP40-soluble protein abundance (concentration: 0.5mM): 1.04 ± 0.034 | NP40-soluble protein abundance (concentration: 1mM): 1.002 ± 0.0081 | NP40-soluble protein abundance (concentration: 2mM): 1.01 ± 0.042 | NP40-soluble protein abundance (concentration: 4mM): 1.01 ± 0.036 | NP40-soluble protein abundance (concentration: 6mM): 0.98 ± 0.023 | NP40-soluble protein abundance (concentration: 8mM): 0.977 ± 0.04 | NP40-soluble protein abundance (concentration: 10mM): 0.976 ± 0.046

D6RAN8|H7C5U8|Q9P0M9 (UniProt Q9P0M9)
NP40-soluble protein abundance (concentration: 0.1mM): 1.09 ± 0.38 | NP40-soluble protein abundance (concentration: 0.5mM): 1.2 ± 0.5 | NP40-soluble protein abundance (concentration: 1mM): 1.53 ± 0.78 | NP40-soluble protein abundance (concentration: 2mM): 1.81 ± 0.82 | NP40-soluble protein abundance (concentration: 4mM): 1.91 ± 0.83 | NP40-soluble protein abundance (concentration: 6mM): 1.72 ± 0.79 | NP40-soluble protein abundance (concentration: 8mM): 1.64 ± 0.79 | NP40-soluble protein abundance (concentration: 10mM): 1.58 ± 0.84

A6NJD9|A8MVT4|A8MYK1|Q16540 (UniProt Q16540)
NP40-soluble protein abundance (concentration: 0.1mM): 1.06 ± 0.1 | NP40-soluble protein abundance (concentration: 0.5mM): 1.11 ± 0.23 | NP40-soluble protein abundance (concentration: 1mM): 1.28 ± 0.22 | NP40-soluble protein abundance (concentration: 2mM): 1.29 ± 0.31 | NP40-soluble protein abundance (concentration: 4mM): 1.36 ± 0.41 | NP40-soluble protein abundance (concentration: 6mM): 1.14 ± 0.35 | NP40-soluble protein abundance (concentration: 8mM): 1.19 ± 0.32 | NP40-soluble protein abundance (concentration: 10mM): 1.2 ± 0.37

A0A0A0MRR7|P09234 (UniProt P09234)
UniProt P09234, sequence (P09234 whole entry, one chain of several): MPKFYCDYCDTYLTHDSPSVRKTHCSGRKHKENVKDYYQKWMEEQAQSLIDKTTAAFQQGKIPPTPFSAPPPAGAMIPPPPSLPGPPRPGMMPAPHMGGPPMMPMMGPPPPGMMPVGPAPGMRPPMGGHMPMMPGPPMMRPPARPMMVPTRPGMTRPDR
NP40-soluble protein abundance (concentration: 0.1mM): 1.06 ± 0.017 | NP40-soluble protein abundance (concentration: 0.5mM): 1.19 ± 0.068 | NP40-soluble protein abundance (concentration: 1mM): 1.25 ± 0.068 | NP40-soluble protein abundance (concentration: 2mM): 1.36 ± 0.052 | NP40-soluble protein abundance (concentration: 4mM): 1.33 ± 0.11 | NP40-soluble protein abundance (concentration: 6mM): 1.56 ± 0.097 | NP40-soluble protein abundance (concentration: 8mM): 1.71 ± 0.2 | NP40-soluble protein abundance (concentration: 10mM): 1.82 ± 0.24

C9IY68|C9J384|Q9BQ75|Q9BQ75-2 (UniProt Q9BQ75)
UniProt Q9BQ75, sequence (Q9BQ75 whole entry, one chain of several): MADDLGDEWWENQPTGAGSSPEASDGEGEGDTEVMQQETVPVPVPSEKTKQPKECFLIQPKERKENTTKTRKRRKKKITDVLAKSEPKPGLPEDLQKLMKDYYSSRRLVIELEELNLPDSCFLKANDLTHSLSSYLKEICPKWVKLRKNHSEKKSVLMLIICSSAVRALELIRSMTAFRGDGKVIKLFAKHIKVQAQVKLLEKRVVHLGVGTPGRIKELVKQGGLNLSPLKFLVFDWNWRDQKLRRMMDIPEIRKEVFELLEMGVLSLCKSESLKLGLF
NP40-soluble protein abundance (concentration: 0.1mM): 0.945 ± 0.058 | NP40-soluble protein abundance (concentration: 0.5mM): 1.03 ± 0.083 | NP40-soluble protein abundance (concentration: 1mM): 1.06 ± 0.071 | NP40-soluble protein abundance (concentration: 2mM): 1.1 ± 0.058 | NP40-soluble protein abundance (concentration: 4mM): 1.17 ± 0.069 | NP40-soluble protein abundance (concentration: 6mM): 1.22 ± 0.094 | NP40-soluble protein abundance (concentration: 8mM): 1.23 ± 0.12 | NP40-soluble protein abundance (concentration: 10mM): 1.31 ± 0.04

G3V583|Q8N128|Q8N128-2 (UniProt Q8N128)
UniProt Q8N128, sequence (Q8N128 whole entry, one chain of several): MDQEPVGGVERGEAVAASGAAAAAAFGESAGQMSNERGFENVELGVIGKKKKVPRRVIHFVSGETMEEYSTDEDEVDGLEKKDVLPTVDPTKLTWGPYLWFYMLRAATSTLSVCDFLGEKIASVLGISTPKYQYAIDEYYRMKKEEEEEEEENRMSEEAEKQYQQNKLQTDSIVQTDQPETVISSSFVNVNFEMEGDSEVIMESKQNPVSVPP
NP40-soluble protein abundance (concentration: 0.1mM): 0.912 ± 0.089 | NP40-soluble protein abundance (concentration: 0.5mM): 0.928 ± 0.084 | NP40-soluble protein abundance (concentration: 1mM): 0.869 ± 0.13 | NP40-soluble protein abundance (concentration: 2mM): 0.94 ± 0.16 | NP40-soluble protein abundance (concentration: 4mM): 0.887 ± 0.16 | NP40-soluble protein abundance (concentration: 6mM): 0.861 ± 0.14 | NP40-soluble protein abundance (concentration: 8mM): 0.87 ± 0.1 | NP40-soluble protein abundance (concentration: 10mM): 0.902 ± 0.14

H0YIE9|O94952|O94952-1|Q4G104 (UniProt O94952)
UniProt O94952, sequence (O94952 whole entry, one chain of several): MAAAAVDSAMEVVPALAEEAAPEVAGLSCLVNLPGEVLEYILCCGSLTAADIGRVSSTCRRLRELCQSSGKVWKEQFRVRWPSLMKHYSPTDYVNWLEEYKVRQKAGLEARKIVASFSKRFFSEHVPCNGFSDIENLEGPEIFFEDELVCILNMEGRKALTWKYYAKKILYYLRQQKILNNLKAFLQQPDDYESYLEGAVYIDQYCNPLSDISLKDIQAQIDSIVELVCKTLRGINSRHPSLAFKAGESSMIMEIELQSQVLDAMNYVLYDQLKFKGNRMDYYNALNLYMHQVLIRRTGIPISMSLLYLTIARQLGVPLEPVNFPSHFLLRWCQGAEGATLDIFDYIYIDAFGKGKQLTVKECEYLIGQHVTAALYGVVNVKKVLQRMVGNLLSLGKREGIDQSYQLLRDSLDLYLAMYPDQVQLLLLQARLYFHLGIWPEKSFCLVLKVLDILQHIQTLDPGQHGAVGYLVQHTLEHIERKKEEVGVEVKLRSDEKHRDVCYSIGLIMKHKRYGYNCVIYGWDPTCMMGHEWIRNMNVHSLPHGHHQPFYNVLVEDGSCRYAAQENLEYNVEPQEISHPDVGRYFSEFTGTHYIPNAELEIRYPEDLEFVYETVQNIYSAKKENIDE
NP40-soluble protein abundance (concentration: 0.1mM): 1.19 ± 0.045 | NP40-soluble protein abundance (concentration: 0.5mM): 1.03 ± 0.091 | NP40-soluble protein abundance (concentration: 1mM): 1.05 ± 0.013 | NP40-soluble protein abundance (concentration: 2mM): 1.04 ± 0.12 | NP40-soluble protein abundance (concentration: 4mM): 1.12 ± 0.014 | NP40-soluble protein abundance (concentration: 6mM): 0.978 ± 0.078 | NP40-soluble protein abundance (concentration: 8mM): 1.08 ± 0.035 | NP40-soluble protein abundance (concentration: 10mM): 0.921 ± 0.089

MYO1G (UniProt B0I1T2)
UniProt B0I1T2, sequence (B0I1T2 whole entry): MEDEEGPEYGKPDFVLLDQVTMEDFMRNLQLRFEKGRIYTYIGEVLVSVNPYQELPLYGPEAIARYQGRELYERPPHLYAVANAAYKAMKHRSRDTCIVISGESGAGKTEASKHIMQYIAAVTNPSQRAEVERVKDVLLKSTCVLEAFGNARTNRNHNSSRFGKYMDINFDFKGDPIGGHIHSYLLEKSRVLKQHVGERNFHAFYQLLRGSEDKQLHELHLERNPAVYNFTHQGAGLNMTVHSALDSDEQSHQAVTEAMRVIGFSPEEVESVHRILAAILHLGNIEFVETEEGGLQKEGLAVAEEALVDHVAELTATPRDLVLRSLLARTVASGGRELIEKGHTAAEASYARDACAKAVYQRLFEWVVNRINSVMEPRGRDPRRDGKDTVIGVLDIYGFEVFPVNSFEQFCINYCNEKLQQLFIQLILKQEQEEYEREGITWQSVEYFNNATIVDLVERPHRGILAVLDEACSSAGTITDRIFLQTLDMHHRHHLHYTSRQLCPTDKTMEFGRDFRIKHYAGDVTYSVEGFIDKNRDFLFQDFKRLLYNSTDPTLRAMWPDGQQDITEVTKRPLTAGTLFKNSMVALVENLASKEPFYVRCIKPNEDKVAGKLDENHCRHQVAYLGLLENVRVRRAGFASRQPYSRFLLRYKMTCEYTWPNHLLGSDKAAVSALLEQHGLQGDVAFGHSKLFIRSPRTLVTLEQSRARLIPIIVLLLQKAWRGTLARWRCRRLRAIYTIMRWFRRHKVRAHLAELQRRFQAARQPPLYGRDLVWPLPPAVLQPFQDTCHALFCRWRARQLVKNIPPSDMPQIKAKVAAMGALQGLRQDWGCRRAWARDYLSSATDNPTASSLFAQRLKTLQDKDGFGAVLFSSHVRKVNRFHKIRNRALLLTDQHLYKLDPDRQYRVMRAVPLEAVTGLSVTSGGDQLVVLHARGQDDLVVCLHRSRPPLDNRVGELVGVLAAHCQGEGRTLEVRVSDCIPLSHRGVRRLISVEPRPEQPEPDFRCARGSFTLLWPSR
NP40-soluble protein abundance (concentration: 0.1mM): 1.12 ± 0.027 | NP40-soluble protein abundance (concentration: 0.5mM): 1.47 ± 0.26 | NP40-soluble protein abundance (concentration: 1mM): 1.95 ± 0.34 | NP40-soluble protein abundance (concentration: 2mM): 2.5 ± 0.51 | NP40-soluble protein abundance (concentration: 4mM): 2.75 ± 0.45 | NP40-soluble protein abundance (concentration: 6mM): 2.67 ± 0.49 | NP40-soluble protein abundance (concentration: 8mM): 2.58 ± 0.3 | NP40-soluble protein abundance (concentration: 10mM): 2.35 ± 0.31

E9PRF4|Q15047|Q15047-3 (UniProt Q15047)
NP40-soluble protein abundance (concentration: 0.1mM): 0.977 ± 0.12 | NP40-soluble protein abundance (concentration: 0.5mM): 0.93 ± 0.12 | NP40-soluble protein abundance (concentration: 1mM): 0.904 ± 0.055 | NP40-soluble protein abundance (concentration: 2mM): 0.909 ± 0.039 | NP40-soluble protein abundance (concentration: 4mM): 0.873 ± 0.04 | NP40-soluble protein abundance (concentration: 6mM): 0.881 ± 0.035 | NP40-soluble protein abundance (concentration: 8mM): 0.904 ± 0.051 | NP40-soluble protein abundance (concentration: 10mM): 0.862 ± 0.017

A0A0C4DGS0|P56556 (UniProt P56556)
UniProt P56556, sequence (P56556 whole entry, one chain of several): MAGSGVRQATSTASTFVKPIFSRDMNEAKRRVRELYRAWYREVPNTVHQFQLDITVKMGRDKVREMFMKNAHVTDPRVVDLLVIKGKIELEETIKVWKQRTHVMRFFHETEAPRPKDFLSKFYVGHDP
NP40-soluble protein abundance (concentration: 0.1mM): 0.947 ± 0.069 | NP40-soluble protein abundance (concentration: 0.5mM): 0.934 ± 0.051 | NP40-soluble protein abundance (concentration: 1mM): 1.05 ± 0.1 | NP40-soluble protein abundance (concentration: 2mM): 1.08 ± 0.12 | NP40-soluble protein abundance (concentration: 4mM): 1.09 ± 0.17 | NP40-soluble protein abundance (concentration: 6mM): 1.02 ± 0.093 | NP40-soluble protein abundance (concentration: 8mM): 0.939 ± 0.064 | NP40-soluble protein abundance (concentration: 10mM): 1.01 ± 0.1

A0A087WYN2|J3KSS7|Q9NZ52|Q9NZ52-4 (UniProt Q9NZ52)
UniProt Q9NZ52, sequence (Q9NZ52 whole entry, one chain of several): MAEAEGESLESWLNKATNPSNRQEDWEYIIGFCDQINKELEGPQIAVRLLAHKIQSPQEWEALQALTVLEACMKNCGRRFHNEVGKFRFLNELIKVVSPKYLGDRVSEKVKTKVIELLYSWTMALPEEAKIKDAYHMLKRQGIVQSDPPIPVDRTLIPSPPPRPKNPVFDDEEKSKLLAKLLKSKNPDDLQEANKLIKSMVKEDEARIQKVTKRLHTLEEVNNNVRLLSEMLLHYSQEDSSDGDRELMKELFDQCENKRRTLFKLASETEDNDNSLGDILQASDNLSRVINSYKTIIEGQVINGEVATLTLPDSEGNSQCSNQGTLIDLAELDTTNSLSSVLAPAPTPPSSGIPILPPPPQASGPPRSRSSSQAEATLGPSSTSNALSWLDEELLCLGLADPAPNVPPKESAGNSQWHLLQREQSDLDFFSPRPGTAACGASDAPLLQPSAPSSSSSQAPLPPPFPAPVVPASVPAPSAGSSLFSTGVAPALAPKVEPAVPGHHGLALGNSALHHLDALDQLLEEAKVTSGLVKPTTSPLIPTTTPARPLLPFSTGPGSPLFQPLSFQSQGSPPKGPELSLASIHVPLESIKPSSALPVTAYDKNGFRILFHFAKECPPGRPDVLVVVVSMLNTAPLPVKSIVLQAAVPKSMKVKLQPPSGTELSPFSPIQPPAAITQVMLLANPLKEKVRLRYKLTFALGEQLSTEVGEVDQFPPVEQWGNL
NP40-soluble protein abundance (concentration: 0.1mM): 0.909 ± 0.037 | NP40-soluble protein abundance (concentration: 0.5mM): 0.905 ± 0.087 | NP40-soluble protein abundance (concentration: 1mM): 0.957 ± 0.09 | NP40-soluble protein abundance (concentration: 2mM): 0.915 ± 0.13 | NP40-soluble protein abundance (concentration: 4mM): 0.92 ± 0.14 | NP40-soluble protein abundance (concentration: 6mM): 0.94 ± 0.16 | NP40-soluble protein abundance (concentration: 8mM): 0.921 ± 0.08 | NP40-soluble protein abundance (concentration: 10mM): 0.896 ± 0.057
